# Inconclusive results are not listed. The source made the active and inactive calls. Rule for the calls: active = hit-call score of the fitted dose curve at least 0.9, where 1 is the maximum; inconclusive = response in the unintended direction; inactive = score below 0.9.
# Tests used:
# [1] = ACEA_ER_AUC_viability: ACEA Biosciences xCELLigence Real-Time Cell Analysis on Estrogen Receptor Agonism for Viability (AID 2283782);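 note: hit means loss of impedance signal meaning reduced cell growth or viability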
# Procedure, shortened: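 Continuous-exposure impedance cell analysis uses T-47D cells in charcoal-stripped serum, eight 1:4 dilutions topping at 100 uM final, biological duplicate. Area under the growth curve at 80 h is fitted against DMSO baseline.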
# [2] = test system: frog Estrogen Receptor (ESR1), gene 398734; experiment: ATG_frER1_XSP1: Attagene TRANS-FACTORIAL Multi-Species (XSP1) HepG2 Assay for frog Estrogen Receptor (ESR1) (AID 2283777)
# Procedure, shortened: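 After transient transfection and 24 h compound treatment, total RNA from HepG2 cells was reverse-transcribed, amplified, FAM-labeled and resolved by capillary electrophoresis. Signal increases were fitted against DMSO controls.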
# [3] = test system: zebrafish Estrogen Receptor (ESR2A), gene 317734; experiment: ATG_zfER2a_XSP1: Attagene TRANS-FACTORIAL Multi-Species (XSP1) HepG2 Assay for zebrafish Estrogen Receptor (ESR2A) (AID 2283778)
# Procedure, shortened: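 Gain-of-signal reporter transcription readout from GAL4-UAS units in transiently transfected HepG2 cells, 24 h exposure, 3 nM 6-alpha-fluorotestosterone co-present. Detection by RT-PCR with capillary electrophoresis fluorescence.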
# [4] = target: chicken Estrogen Receptor (ESR1), ESR1 (gene 396099) (UniProt P06212); experiment: ATG_chERa_XSP1: Attagene TRANS-FACTORIAL Multi-Species (XSP1) HepG2 Assay for chicken Estrogen Receptor (ESR1) (AID 2283779)
# Chain of chicken Estrogen Receptor (ESR1), ESR1 (gene 396099) (P06212 whole entry, looked up, the tested form may be a part): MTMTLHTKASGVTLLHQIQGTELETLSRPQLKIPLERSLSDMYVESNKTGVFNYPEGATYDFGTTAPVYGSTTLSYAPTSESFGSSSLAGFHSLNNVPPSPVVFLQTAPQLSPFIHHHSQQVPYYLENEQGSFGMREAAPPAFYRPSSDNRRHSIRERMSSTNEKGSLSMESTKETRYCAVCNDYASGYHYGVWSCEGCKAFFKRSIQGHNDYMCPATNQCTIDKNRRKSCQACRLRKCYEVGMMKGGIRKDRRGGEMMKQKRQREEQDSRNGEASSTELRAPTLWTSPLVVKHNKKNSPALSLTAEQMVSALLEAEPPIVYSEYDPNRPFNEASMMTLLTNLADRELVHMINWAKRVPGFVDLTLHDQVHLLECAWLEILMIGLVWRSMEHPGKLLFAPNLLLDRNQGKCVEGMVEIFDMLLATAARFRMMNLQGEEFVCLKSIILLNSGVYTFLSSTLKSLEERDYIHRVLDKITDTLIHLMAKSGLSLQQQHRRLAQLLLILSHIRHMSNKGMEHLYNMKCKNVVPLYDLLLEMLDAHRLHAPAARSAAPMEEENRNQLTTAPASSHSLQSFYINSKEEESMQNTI
# Procedure, shortened: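 Gain-of-signal reporter transcription, relative to DMSO, was scored in transiently transfected HepG2 cells after a 24 h dose. Fluorescence intensity of amplified, digested reporter cDNA fragments served as the endpoint.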
# [5] = target: Estrogen receptor (Homo sapiens) (UniProt P03372); experiment: ATG_hERa_XSP1: Attagene TRANS-FACTORIAL Multi-Species (XSP1) HepG2 Assay for human Estrogen Receptor (ESR1) (AID 2283780)
# Procedure, shortened: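 Reporter transcripts from multiplexed GAL4-UAS units driven by NR-Gal4 chimeras in transiently transfected HepG2 were measured by RT-PCR with capillary electrophoresis 24 h post-dose, with 3 nM 6-alpha-fluorotestosterone present; gain-of-signal relative to DMSO.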
# [6] = target: Estrogen receptor beta (Homo sapiens) (UniProt Q92731); experiment: ATG_hERb_XSP1: Attagene TRANS-FACTORIAL Multi-Species (XSP1) HepG2 Assay for human Estrogen Receptor (ESR2) (AID 2283788)
# Chain of Estrogen receptor beta (Homo sapiens) (Q92731 whole entry, looked up, the tested form may be a part): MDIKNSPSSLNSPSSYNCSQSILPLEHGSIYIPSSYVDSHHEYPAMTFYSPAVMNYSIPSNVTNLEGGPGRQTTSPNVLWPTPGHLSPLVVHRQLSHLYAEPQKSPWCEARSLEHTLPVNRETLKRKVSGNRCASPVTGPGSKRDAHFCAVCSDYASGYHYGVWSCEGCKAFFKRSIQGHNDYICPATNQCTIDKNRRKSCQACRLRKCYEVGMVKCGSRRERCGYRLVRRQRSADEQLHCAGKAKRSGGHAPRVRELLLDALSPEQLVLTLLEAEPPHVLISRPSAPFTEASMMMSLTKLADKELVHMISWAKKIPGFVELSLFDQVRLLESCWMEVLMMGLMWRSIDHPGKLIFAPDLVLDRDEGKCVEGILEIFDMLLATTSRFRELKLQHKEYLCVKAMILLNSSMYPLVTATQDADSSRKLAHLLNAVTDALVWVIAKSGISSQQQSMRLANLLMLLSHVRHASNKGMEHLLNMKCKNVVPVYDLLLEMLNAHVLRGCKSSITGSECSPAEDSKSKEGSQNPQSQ
# Procedure, shortened: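 Multiplexed trans-activation in transfected HepG2: ERβ-Gal4 reporter transcripts after 24 h treatment, detected by RT-PCR plus capillary electrophoresis.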
# [7] = ATG_M_06_XSP1: Attagene TRANS-FACTORIAL Multi-Species (XSP1) HepG2 Assay for M06 Transcription Factor (Internal Marker) (AID 2283790)
# Procedure, shortened: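 This background-control readout tracks M06 reporter mRNA, measured by RT-PCR and capillary electrophoresis. HepG2 cells transiently carrying the GAL4-UAS reporter panel were dosed for 24 h with 3 nM 6-alpha-fluorotestosterone added for partial AR stimulation; increases were scored relative to DMSO.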
# [8] = ATG_M_61_XSP1: Attagene TRANS-FACTORIAL Multi-Species (XSP1) HepG2 Assay for M61 Transcription Factor (Internal Marker) (AID 2283797)
# Procedure, shortened: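 Background-control readout: reporter transcripts measured by RT-PCR and capillary electrophoresis 24 h after dosing transiently transfected HepG2 multi-reporter cells, with 3 nM 6-alpha-fluorotestosterone present. Fitted in the positive direction relative to DMSO.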
# [9] = target: Peroxisome proliferator-activated receptor gamma (Homo sapiens) (UniProt P37231); experiment: ATG_hPPARg_XSP1: Attagene TRANS-FACTORIAL Multi-Species (XSP1) HepG2 Assay for human Peroxisome Proliferator-activated Receptor gamma (PPARg) (AID 2283800)
# Chain of Peroxisome proliferator-activated receptor gamma (Homo sapiens) (P37231 whole entry, looked up, the tested form may be a part): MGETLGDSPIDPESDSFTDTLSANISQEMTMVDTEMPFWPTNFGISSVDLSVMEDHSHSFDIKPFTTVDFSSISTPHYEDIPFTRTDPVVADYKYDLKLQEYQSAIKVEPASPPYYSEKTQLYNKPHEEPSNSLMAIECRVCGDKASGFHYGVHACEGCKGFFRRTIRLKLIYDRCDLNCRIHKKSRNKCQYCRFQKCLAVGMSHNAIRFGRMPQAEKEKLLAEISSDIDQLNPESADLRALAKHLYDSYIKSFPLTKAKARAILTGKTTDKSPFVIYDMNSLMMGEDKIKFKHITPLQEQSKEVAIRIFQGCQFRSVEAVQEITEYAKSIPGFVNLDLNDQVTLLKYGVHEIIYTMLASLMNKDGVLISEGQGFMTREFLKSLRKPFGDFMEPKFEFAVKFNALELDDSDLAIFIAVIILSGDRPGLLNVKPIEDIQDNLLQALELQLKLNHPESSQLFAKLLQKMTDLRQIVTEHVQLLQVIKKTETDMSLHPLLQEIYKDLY
# Procedure, shortened: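 Reporter mRNA induction, measured by RT-PCR with capillary electrophoresis 24 h after dosing, scored as gain over DMSO. Transfected HepG2 cells express exogenous NR-Gal4 chimeras driving GAL4-UAS reporters; medium includes 3 nM 6-alpha-fluorotestosterone.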
# [10] = test system: zebrafish Peroxisome Proliferator-activated Receptor gamma (PPARg), gene 557037; experiment: ATG_zfPPARg_XSP1: Attagene TRANS-FACTORIAL Multi-Species (XSP1) HepG2 Assay for zebrafish Peroxisome Proliferator-activated Receptor gamma (PPARg) (AID 2283801)
# Procedure, shortened: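 Trans-activation readout of chimeric zebrafish PPARg–GAL4 in transiently transfected human HepG2 cells, 24 h chemical exposure (medium includes 3 nM 6-alpha-fluorotestosterone). Reporter transcripts measured by RT-PCR and capillary electrophoresis, fitted as gain over DMSO.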
# [11] = target: mouse Peroxisome Proliferator-activated Receptor gamma (PPARg), Pparg (gene 19016) (UniProt P37238); experiment: ATG_mPPARg_XSP1: Attagene TRANS-FACTORIAL Multi-Species (XSP1) HepG2 Assay for mouse Peroxisome Proliferator-activated Receptor gamma (PPARg) (AID 2283802)
# Chain of mouse Peroxisome Proliferator-activated Receptor gamma (PPARg), Pparg (gene 19016) (P37238 whole entry, looked up, the tested form may be a part): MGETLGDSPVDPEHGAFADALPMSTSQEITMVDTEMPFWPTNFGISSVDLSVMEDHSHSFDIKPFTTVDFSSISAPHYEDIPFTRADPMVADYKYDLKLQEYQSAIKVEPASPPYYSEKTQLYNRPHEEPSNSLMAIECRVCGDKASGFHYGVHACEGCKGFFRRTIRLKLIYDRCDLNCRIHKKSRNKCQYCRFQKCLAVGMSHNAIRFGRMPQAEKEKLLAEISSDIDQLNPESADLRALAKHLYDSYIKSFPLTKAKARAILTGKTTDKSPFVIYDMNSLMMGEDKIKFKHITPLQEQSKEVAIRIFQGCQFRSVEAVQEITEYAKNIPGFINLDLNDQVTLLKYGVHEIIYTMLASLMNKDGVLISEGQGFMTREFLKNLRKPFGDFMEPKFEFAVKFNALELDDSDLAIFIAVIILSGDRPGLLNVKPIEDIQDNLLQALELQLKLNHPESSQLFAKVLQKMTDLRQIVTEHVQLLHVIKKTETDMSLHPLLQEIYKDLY
# Procedure, shortened: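 Readout is reporter mRNA induction, measured by RT-PCR with 6-FAM labelling, HpaI digestion and capillary electrophoresis, 24 h post-dose relative to DMSO. Transient multi-reporter transfection of human HepG2 with mouse PPARg–GAL4 fusion; 3 nM 6-alpha-fluorotestosterone included.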
# [12] = target: Nuclear receptor subfamily 1 group I member 2 (Mus musculus) (UniProt O54915); experiment: ATG_mPXR_XSP1: Attagene TRANS-FACTORIAL Multi-Species (XSP1) HepG2 Assay for mouse Pregnane X Receptor (PXR) (AID 2283803)
# Chain of Nuclear receptor subfamily 1 group I member 2 (Mus musculus) (O54915 whole entry, looked up, the tested form may be a part): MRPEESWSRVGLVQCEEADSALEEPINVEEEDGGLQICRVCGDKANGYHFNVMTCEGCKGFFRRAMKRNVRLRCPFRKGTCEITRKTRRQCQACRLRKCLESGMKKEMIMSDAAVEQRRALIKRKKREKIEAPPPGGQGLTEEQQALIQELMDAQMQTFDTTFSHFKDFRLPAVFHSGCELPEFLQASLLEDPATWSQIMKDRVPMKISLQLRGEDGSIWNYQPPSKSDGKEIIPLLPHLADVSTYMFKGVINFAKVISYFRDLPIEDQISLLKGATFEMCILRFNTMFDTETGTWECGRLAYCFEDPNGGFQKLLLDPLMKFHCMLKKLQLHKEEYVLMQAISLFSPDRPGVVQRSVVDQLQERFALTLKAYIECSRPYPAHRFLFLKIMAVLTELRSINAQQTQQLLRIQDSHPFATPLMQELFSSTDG
# Procedure, shortened: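 Transiently transfected HepG2 cells expressing a receptor-Gal4 chimera drive a GAL4-UAS reporter; 3 nM 6-alpha-fluorotestosterone included. Reporter mRNA read 24 h post-dose by RT-PCR and capillary electrophoresis; gain of signal relative to DMSO.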
# [13] = target: frog Thyroid hormone Receptor alpha (TRa), thra-a (gene 397942) (UniProt P15204); experiment: ATG_frTRa_XSP1: Attagene TRANS-FACTORIAL Multi-Species (XSP1) HepG2 Assay for frog Thyroid hormone Receptor alpha (TRa) (AID 2283804)
# Chain of frog Thyroid hormone Receptor alpha (TRa), thra-a (gene 397942) (P15204 whole entry, looked up, the tested form may be a part): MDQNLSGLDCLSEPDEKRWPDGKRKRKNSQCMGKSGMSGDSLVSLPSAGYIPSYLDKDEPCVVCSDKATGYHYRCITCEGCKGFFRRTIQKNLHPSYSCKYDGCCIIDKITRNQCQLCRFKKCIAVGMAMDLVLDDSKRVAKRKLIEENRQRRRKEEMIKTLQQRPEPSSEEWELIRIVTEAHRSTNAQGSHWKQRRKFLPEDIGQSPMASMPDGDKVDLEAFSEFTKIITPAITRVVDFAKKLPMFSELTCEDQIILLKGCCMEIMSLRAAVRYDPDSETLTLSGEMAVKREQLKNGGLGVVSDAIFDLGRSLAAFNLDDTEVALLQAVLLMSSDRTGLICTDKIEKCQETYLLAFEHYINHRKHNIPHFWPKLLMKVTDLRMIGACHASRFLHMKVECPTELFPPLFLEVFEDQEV
# Procedure, shortened: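 Reporter transcript induction, measured by RT-PCR with 6-FAM labelling and capillary electrophoresis, 24 hr after dosing transiently transfected HepG2 cells expressing a frog TRa-GAL4 fusion; medium contained 3 nM 6-alpha-fluorotestosterone; increase over DMSO scored.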
# [14] = target: human Thyroid hormone Receptor alpha (TRa), THRA (gene 7067) (UniProt P10827); experiment: ATG_hTRa_XSP1: Attagene TRANS-FACTORIAL Multi-Species (XSP1) HepG2 Assay for human Thyroid hormone Receptor alpha (TRa) (AID 2283805)
# Chain of human Thyroid hormone Receptor alpha (TRa), THRA (gene 7067) (P10827 whole entry, looked up, the tested form may be a part): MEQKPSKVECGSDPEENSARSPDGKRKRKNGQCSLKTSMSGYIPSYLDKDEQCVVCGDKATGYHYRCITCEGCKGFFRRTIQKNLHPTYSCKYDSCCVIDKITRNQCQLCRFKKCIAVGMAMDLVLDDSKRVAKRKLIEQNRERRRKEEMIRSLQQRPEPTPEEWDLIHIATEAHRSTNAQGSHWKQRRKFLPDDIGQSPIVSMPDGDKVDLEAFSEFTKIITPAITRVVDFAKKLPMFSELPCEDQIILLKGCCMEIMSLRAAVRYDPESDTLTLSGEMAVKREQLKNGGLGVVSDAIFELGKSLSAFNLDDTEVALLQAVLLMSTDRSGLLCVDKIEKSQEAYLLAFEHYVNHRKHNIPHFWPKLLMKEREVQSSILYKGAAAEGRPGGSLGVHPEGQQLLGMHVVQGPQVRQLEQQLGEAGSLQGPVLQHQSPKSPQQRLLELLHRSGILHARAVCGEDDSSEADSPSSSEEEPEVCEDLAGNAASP
# Procedure, shortened: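 Reporter transcripts from the human TRa-Gal4 TRANS unit quantified by RT-PCR, fluorescent labeling and capillary electrophoresis after 24 hours of chemical exposure in transfected HepG2 cells; medium contains 3 nM 6-alpha-fluorotestosterone. Positive direction fit against DMSO.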
# [15] = test system: turtle Thyroid Hormone Receptor, alpha (TRa), gene 101949057; experiment: ATG_trTRa_XSP1: Attagene TRANS-FACTORIAL Multi-Species (XSP1) HepG2 Assay for turtle Thyroid Hormone Receptor, alpha (TRa) (AID 2283806)
# Procedure, shortened: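 After 24 h chemical exposure, reporter transcripts were measured by RT-PCR with fluorescent primer extension, HpaI digestion and capillary electrophoresis. Cells were transiently transfected HepG2 expressing exogenous NR-Gal4 chimeras; medium contained 3 nM 6-alpha-fluorotestosterone; fitted upward relative to DMSO.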
# [16] = target: zebrafish Thyroid Hormone Receptor alpha (TRa), thraa (gene 30670) (UniProt Q98867); experiment: ATG_zfTRa_XSP1: Attagene TRANS-FACTORIAL Multi-Species (XSP1) HepG2 Assay for zebrafish Thyroid Hormone Receptor alpha (TRa) (AID 2283807)
# Chain of zebrafish Thyroid Hormone Receptor alpha (TRa), thraa (gene 30670) (Q98867 whole entry, looked up, the tested form may be a part): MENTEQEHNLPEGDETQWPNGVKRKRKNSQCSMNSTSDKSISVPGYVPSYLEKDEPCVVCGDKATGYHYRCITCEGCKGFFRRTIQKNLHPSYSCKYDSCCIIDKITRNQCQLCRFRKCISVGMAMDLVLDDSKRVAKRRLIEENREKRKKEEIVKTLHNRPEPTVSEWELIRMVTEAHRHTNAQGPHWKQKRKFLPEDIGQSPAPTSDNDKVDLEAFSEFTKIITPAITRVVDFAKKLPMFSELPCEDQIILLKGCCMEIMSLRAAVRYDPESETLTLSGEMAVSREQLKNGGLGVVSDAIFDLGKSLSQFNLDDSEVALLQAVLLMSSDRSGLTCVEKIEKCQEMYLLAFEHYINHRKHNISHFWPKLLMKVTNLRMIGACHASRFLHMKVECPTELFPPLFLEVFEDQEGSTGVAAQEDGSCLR
# Procedure, shortened: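 Reporter transcripts driven by a chimeric zebrafish TRa–Gal4 protein were measured by RT-PCR with fluorescent labelling and capillary electrophoresis. These came from transiently transfected HepG2 cells after 24 h chemical exposure, with 3 nM 6-alpha-fluorotestosterone added; baseline was DMSO.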
# [17] = target: AR (gene 367) (UniProt P10275); experiment: ACEA_AR_agonist_80hr: ACEA Biosciences xCELLigence Real-Time Cell Analysis on Androgen Receptor Agonism for Proliferation (AID 2283783);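 note: hits increase impedance growth signal above DMSO baseline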
# Chain of AR (gene 367) (P10275 whole entry, looked up): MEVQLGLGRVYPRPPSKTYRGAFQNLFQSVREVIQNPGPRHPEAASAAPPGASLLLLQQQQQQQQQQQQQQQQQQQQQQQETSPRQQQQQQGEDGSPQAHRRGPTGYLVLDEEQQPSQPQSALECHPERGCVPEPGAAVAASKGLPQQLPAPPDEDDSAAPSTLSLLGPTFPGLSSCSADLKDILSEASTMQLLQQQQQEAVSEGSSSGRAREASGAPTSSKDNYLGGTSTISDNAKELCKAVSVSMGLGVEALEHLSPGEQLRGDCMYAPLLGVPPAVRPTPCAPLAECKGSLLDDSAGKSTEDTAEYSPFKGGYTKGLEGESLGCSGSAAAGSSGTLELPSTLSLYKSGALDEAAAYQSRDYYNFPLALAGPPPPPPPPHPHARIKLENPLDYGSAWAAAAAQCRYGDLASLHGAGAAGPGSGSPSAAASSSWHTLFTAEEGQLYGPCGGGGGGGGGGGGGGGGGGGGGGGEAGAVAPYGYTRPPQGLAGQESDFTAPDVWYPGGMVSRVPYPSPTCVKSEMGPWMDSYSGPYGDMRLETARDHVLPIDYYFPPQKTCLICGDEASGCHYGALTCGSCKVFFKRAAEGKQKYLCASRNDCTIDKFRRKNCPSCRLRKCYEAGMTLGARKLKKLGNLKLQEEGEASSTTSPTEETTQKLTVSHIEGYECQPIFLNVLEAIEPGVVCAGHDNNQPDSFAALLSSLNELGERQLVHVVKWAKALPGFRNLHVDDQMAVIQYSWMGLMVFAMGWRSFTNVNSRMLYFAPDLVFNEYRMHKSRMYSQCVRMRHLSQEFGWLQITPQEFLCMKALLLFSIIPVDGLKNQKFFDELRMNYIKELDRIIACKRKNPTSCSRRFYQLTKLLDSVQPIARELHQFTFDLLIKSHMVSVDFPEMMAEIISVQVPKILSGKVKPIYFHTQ
# Procedure, shortened: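 Real-time cell-growth kinetics were recorded by electrode impedance in 22Rv1 cells exposed to test chemicals up to 100 uM final; the 80 h timepoint served as the readout, fitted upward relative to DMSO controls, in biological duplicate.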
# [18] = ATG_M_32_XSP1: Attagene TRANS-FACTORIAL Multi-Species (XSP1) HepG2 Assay for M32 Transcription Factor (Internal Marker) (AID 2283799)
# Procedure, shortened: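 Reporter transcripts from the M32 internal-control unit measured by RT-PCR, FAM labelling, HpaI digestion and capillary electrophoresis after 24 h compound exposure of transfected HepG2, 3 nM 6-alpha-fluorotestosterone included; DMSO baseline, positive-direction fit.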
smiles,measurement,setting,value
O=C(N[C@H](CO)[C@H](O)c1ccc([N+](=O)[O-])cc1)C(Cl)Cl,AC50,[1],73.2 µM (active)
CC(C)C(=O)Nc1ccc([N+](=O)[O-])c(C(F)(F)F)c1,outcome,[2],inactive
same,outcome,[3],inactive
same,outcome,[4],inactive
same,outcome,[5],inactive
same,outcome,[6],inactive
same,outcome,[7],inactive
same,outcome,[8],inactive
same,AC50,[9],21.9 µM (active)
same,outcome,[10],inactive
same,AC50,[11],27.1 µM (active)
same,AC50,[12],27.4 µM (active)
same,AC50,[13],63.9 µM (active)
same,AC50,[14],29 µM (active)
same,AC50,[15],22.7 µM (active)
same,AC50,[16],18.3 µM (active)
O=C(O)c1cccc(C[C@@H]2COc3ccc(OCc4nc5cc(F)ccc5s4)cc3[C@@H]2O)c1,outcome,[1],inactive
CCOC(N)=O,outcome,[1],inactive
CCN(CC)C(=S)SSC(=S)N(CC)CC,AC50,[1],25.4 µM (active)
same,outcome,[17],inactive
same,outcome,[7],inactive
same,outcome,[8],inactive
same,outcome,[18],inactive
same,outcome,[9],inactive
same,outcome,[11],inactive
same,outcome,[13],inactive
same,outcome,[14],inactive
same,outcome,[15],inactive
same,outcome,[16],inactive
COc1cc2c(c(OC)c1OC)-c1ccc(OC)c(=O)cc1[C@@H](NC(C)=O)CC2,AC50,[1],0.00238 µM (active)
same,outcome,[17],inactive
FC(F)=C(F)C(F)(F)C(F)(F)C(F)(F)C(F)(F)C(F)(F)C(F)(F)F,outcome,[1],inactive
CCCCCCCCCCCCCCCCOS(=O)(=O)O,outcome,[1],inactive
same,outcome,[17],inactive
O=C(O)c1ccc2c(c1)nc(C(=O)NC1CCN(C3CC3)CC1)n2Cc1cc(-c2ccc(Cl)s2)on1,outcome,[1],inactive
Cc1nc(-c2ccccn2)ncc1C(=O)Nn1cc(C)c2cc(F)ccc21,AC50,[17],0.000427 µM (active)
CCCCC(CC)C(=O)OCCOCCOCCOC(=O)C(CC)CCCC (stereo not given),outcome,[17],inactive
O=C(Cl)C(F)(F)C(F)(F)C(F)(F)C(=O)Cl,outcome,[1],inactive
Cn1cc[nH]c1=S,outcome,[1],inactive
OC[C@H]1O[C@@H]2O[C@H]3[C@H](O)[C@@H](O)[C@@H](O[C@H]4[C@H](O)[C@@H](O)[C@@H](O[C@H]5[C@H](O)[C@@H](O)[C@@H](O[C@H]6[C@H](O)[C@@H](O)[C@@H](O[C@H]7[C@H](O)[C@@H](O)[C@@H](O[C@H]1[C@H](O)[C@H]2O)O[C@@H]7CO)O[C@@H]6CO)O[C@@H]5CO)O[C@@H]4CO)O[C@@H]3CO,outcome,[1],inactive

# Reference: PubChem BioAssay (EPA / NIEHS)
